PubChem BioAssay AID583 (Sanford-Burnham Center for Chemical Genomics, 2007)
Values joined by “and” are separate entries in the source; they are usually repeats but may differ in a detail not shown here. Equal entries are not always repeated. Hit rate of the full screen: of about 140,000 compounds, about 80 (0.06%) were called active. The sample holds actives, similar compounds and a random draw of the others, so the mix is not that of the screen. No stated cut-off is given here; in the data, active means displacement above about 50%; inactive means the rest. Where a structure was tested more than once in an assay, its records may differ in their call.

These molecules were tested against Heat shock 70 kDa protein 1A (Homo sapiens) (UniProt P0DMV8) (assay: small molecules displacing fluorescent ligand from Hsp70 – biochemical, fluorescence polarization, primary screen (AID 583;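 further: plate controls were vehicle for no effect and reference ligand for full effect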)). Conditions: Hsp70 fluorescence polarization probe displacement, mP; at 20 µM; stronger effect = higher value.
Chain of Heat shock 70 kDa protein 1A (Homo sapiens) (P0DMV8 whole entry, looked up): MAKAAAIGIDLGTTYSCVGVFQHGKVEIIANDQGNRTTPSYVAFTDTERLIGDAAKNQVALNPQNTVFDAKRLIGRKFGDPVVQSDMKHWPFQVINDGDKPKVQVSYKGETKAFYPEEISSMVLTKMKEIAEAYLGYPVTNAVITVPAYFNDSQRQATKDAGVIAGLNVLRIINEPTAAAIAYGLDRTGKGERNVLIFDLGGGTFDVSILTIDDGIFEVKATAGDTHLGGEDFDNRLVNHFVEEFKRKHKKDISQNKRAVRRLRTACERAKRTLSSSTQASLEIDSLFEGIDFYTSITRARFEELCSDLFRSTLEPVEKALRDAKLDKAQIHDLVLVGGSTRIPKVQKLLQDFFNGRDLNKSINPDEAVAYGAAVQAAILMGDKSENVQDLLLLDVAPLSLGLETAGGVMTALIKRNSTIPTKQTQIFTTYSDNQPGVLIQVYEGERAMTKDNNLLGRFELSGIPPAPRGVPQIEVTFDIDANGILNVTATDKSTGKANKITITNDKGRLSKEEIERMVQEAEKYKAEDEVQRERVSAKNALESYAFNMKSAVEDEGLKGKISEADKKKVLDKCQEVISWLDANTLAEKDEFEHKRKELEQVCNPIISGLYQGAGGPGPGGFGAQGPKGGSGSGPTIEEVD

displacement, inactive:
COC(=O)COc1ccc(/C=C2\C(=O)NC(=S)N(c3ccc(F)cc3)C2=O)cc1OC 2.8%
COc1ccc(NC(=O)Cn2nc(C)c3ccccc3c2=O)cc1 -1%
Cc1ccc(NC(=O)c2ccccc2NC(=O)Cc2cccs2)cc1C 3.6%
COc1cc(/C=C2/SC(=S)NC2=O)cc(Cl)c1OCc1ccccc1F -0.4%
Cc1oc(-c2ccc(Cl)cc2)nc1CN1CCCC(C(=O)NCc2ccco2)C1 (stereo not given) 0.5%
O=C1N/C(=N/N=C/c2ccccc2)SC1Cc1ccccc1Cl (stereo not given) -1.4%
CCOC(=O)c1c(NC(=O)c2cccnc2)sc2c1CCC2 -2%
O=C(Nc1ccc(N2CCOCC2)cc1)Nc1ccc2nc(-c3ccco3)c(-c3ccco3)nc2c1 1.1%
CCn1c2ccccc2c2cc(CN3CCN(C(=O)CC(C)C)CC3)ccc21 -0.3%
O=C1C(=O)N(CC2CCCO2)C(c2cccc([N+](=O)[O-])c2)/C1=C(/O)c1ccccc1 (stereo not given) -4.4%
Cc1ccc(NC(=O)CSc2nnc(-c3ccccc3Br)o2)cc1C -2.9%
O=C(NC1CC1)C1CCCN(C(=O)Nc2ccc(F)cc2)C1 (stereo not given) -7.5%
O=C(N=Nc1c(O)n(Cc2ccccc2)c2ccccc12)c1ccccc1O 2.1%
COC(=S)N/C(=N/S(=O)(=O)c1ccc(Cl)cc1)c1ccccc1 0.8%
Cc1cc(C)c(C(=O)CSc2n[nH]c(=O)n2C2CC2)cc1C 0.8%
COc1cccc(CN(CC2CCCO2)S(=O)(=O)c2ccc(S(=O)(=O)NCC3CCCO3)cc2)c1OC (stereo not given) -2.5%
Cc1cc(NC(=O)c2ccc(-c3cccc(Cl)c3)o2)ccc1NC(=O)c1ccco1 -0.3%
CC(=O)c1ccc(-n2c(C)ccc2C)cc1 6.4%
O=C(Nc1cccc2nsnc12)c1ccc(Cl)cc1Cl 3.7%
O=c1[nH]c(=S)n(-c2cccc(Cl)c2)c(O)c1/C=C1/C=CC=N1 10%
CN(C)c1ccc(/C=C2\NC(=O)c3ccccc3C2=O)cc1 2.7%
Cc1csc(NC(=O)c2ccc([N+](=O)[O-])cc2Cl)n1 5.8%
CCN(CC)S(=O)(=O)c1ccc2oc(Nc3ccc4c(c3)OCCO4)nc2c1 0.7%
CCOC(=O)c1[nH]cnc1C(=O)Nc1ccccn1 -29.4% and -2.5%
N#C/C(=C\c1ccc(-c2ccc(C(=O)O)cc2)o1)C(=O)NCc1ccco1 -4.4%
Cc1cc(C)c(NC(=O)c2c(-c3ccccc3)noc2C)c(C)c1 1.9%
O=C(c1coc(=O)c(Br)c1)N1CCOCC1 7.3%
Cc1ccc(C)n1-c1ccc(C(=O)O)c(Cl)c1 33.7%
O=C(O)c1cccc(N2C(=O)CCC2=O)c1 3.8%
O=C1NC(=O)/C(=C/c2c(F)cccc2Cl)S1 4.2%
Cc1ccc(N2C(=O)C3CC=C(c4ccccc4)CC3C2=O)cc1 (stereo not given) -0.4%
COc1ccc(CCNC(=O)CSc2nc3ccccc3o2)cc1OC 0.2%
O=C1c2cccc3cccc(c23)C(=O)N1c1ccc2c(c1)OCO2 -2.6%
O=C(O)c1cccc(N2C(=O)c3ccc(Br)cc3C2=O)c1 -5.6%
Cc1ccc(NC(=O)c2ccccc2Br)cc1 1.9%
Cc1ccc(C)n1-c1ccc(C(=O)O)cc1 16%
CCOC(=O)c1ccc(N2N=C(C)/C(=C/C=C/c3ccco3)C2=O)cc1 0.7%
COc1cc(C(=O)O)c(-n2c(C)ccc2C)cc1OC 6.6%
NC(=O)CN1CCOCCN(CC(N)=O)CCOCC1 -5%
COc1ccc(CNC(=O)c2c(Cl)cccc2Cl)cc1 5.5%
CC(C)c1ccc(NC(=O)C(c2ccc3c(c2)OCO3)N2CCC3(CC2)OCCO3)cc1 (stereo not given) -2.7%
O=C(CCCC(=O)N1CCCCC1)NCc1ccco1 -1.6%
O=c1nc(/C=C/c2cc([N+](=O)[O-])ccc2Cl)cc(C(F)(F)F)[nH]1 3.5%
O=c1oc2c(O)c(O)ccc2c2c1CCC2 1.2%
O=C(N/N=C/c1cccc([N+](=O)[O-])c1)c1cc(-c2ccc(Cl)cc2)n[nH]1 4.6%
CCOc1ccc(N2C(=O)NC(=O)/C(=C\c3ccc(I)o3)C2=O)cc1 0.7%
O=[N+]([O-])c1ccc(O)c(-c2cc(C(F)(F)F)nc(-c3ccccc3)n2)c1 4.6%
O=C1CC(c2ccccc2)c2ccc(O)cc2O1 (stereo not given) 2.6%
O=C(Cn1nc(C(=O)O)c2ccccc2c1=O)NCC1CCCO1 (stereo not given) -0.7%
Cc1cccc(OCC(=O)N2CCN(C(=O)c3cccs3)CC2)c1 -2.2%
O=C1NC(=S)N/C1=C\c1ccc(-c2cccc([N+](=O)[O-])c2)o1 0.3%
CC(C)(C)NC(=O)CN1CCC(O)(c2ccc3c(c2)OCO3)CC1 5.2%
Cc1ccc(-n2[nH]c(C)c(C=Nc3ccc(C)cn3)c2=O)cc1 2%
O=C(O)CCN1C(=O)/C(=C/c2ccc(-c3ccc([N+](=O)[O-])cc3)o2)SC1=S 1.7%
O=C(c1ccc(N2CCN(C(=O)c3ccccc3F)CC2)cc1)c1cccc(F)c1 -2.9%
COc1ccc2[nH]c(=O)c(CN(C(=O)c3ccco3)C3CCCCC3)cc2c1 -0.4%
O=c1c2ccccc2nnn1CSc1nnc(-c2cccc(S(=O)(=O)N3CCCCC3)c2)o1 -0.1%
CCCn1c(=N)n(CC(=O)C(C)(C)C)c2ccccc21 7.1%
O=[N+]([O-])c1cc(NS(=O)(=O)Cc2ccccc2)ccc1F 3.6%
O=C(N/N=C/c1ccccc1OCc1ccccc1)c1ccccc1O 6%
Nc1nnn(Cc2ccccc2)n1 -0.8%
CCOC(=O)c1[nH]cnc1C(=O)Nc1ccccc1 0%
CCOC(=O)c1sc2ncc([N+](=O)[O-])c(NC)c2c1N -5.6%
O=C(O)CCCCCN1C(=O)/C(=C2/C(=O)N(CC(=O)O)c3ccccc32)SC1=S 5.6%
COc1ccccc1C=C1C(=O)NC(=S)N(c2ccccc2F)C1=O 4%
O=C(O)CCCN1C(=O)/C(=C/c2cccc(Br)c2)SC1=S 6.7%
N#Cc1cccc(-n2c(-c3ccccc3)nnc2-c2ccccc2)c1C#N -2.8%
O=C(Cn1c(=O)n(CC2CCCO2)c(=O)c2ccccc21)N1CCN(c2ccccc2)CC1 (stereo not given) 4.1%
O=C(O)c1ccc(CN2CCOCC2)cc1 0%
CC1(C)OC(=O)C(=Cc2ccc(-c3ccc(Cl)cc3Cl)o2)C(=O)O1 -3.2%
O=C(CN(Cc1ccco1)C(=O)CNS(=O)(=O)c1ccccc1)NC1CCCCC1 5.9%
COC(=O)c1cc(C#N)c(SCc2ccccc2)nc1C -5%
CCOC(=O)c1c(C)nc(-c2ccccc2)nc1NC(C)=O 0.2% and 7.4%
COc1ccccc1/C=N/NC(=O)C(=O)NCc1ccccn1 -2.8%
O=C1c2oc3ccc(F)cc3c(=O)c2C(c2ccccc2)N1CC1CCCO1 (stereo not given) -3.1%
Cc1nc(=O)c(-c2ccccc2)c(C)n1-c1ccc(O)c(C(=O)O)c1 -3.3%
O=C(c1coc(=O)c(Br)c1)N1CCCc2ccccc21 6.5%
CCOC(=O)c1c(C)[nH]c(C(=O)COC(=O)C(C)N2C(=O)C3CCCCC3C2=O)c1C (stereo not given) -1.9%

displacement, active:
O=C1NC(=O)N(c2ccc(Br)cc2)C(=O)/C1=C/c1ccco1 54%
O=C(O)CCN1C(=O)/C(=C2\C(=O)N(Cc3ccccc3Cl)c3ccccc32)SC1=S 53.2%
CCOC(=O)C(=O)Nc1ccc(NC(C)=O)cc1 56.6%
Cc1ccc(C)n1-c1ccc(SCC(=O)O)cc1 100%
COc1cc(/C=C2/SC(=S)NC2=O)cc(Cl)c1OCc1cccc2ccccc12 99.9%
O=C1N=C(N=Nc2c(O)[nH]c3ccccc23)S/C1=C/c1ccc(Br)cc1 82.1%
C=CCN1C(=O)/C(=C\c2ccc(OCc3ccccc3Cl)cc2)SC1=S 56.5%
NC1=NC(=O)/C(=C/c2ccc(-c3cc([N+](=O)[O-])ccc3Cl)o2)S1 75.9%
O=C1C2CC=C(c3ccccc3)CC2C(=O)N1c1ccc(Br)cc1 (stereo not given) 60.4%
O=C(O)C1Nc2c(Cl)cc(Cl)cc2C2C=CCC12 (stereo not given) 78%
Cc1ccc(C)n1-c1ccc(C(=O)O)c(O)c1 98.5%
Cc1ccc(C)n1-c1ccc(Cl)cc1C(=O)O 104%
CC(C)OC(=O)c1c(NC(=O)c2cccnc2)sc2c1CCCCC2 80.1%
CC1(C)OC(=O)C(=Cc2ccc(I)o2)C(=O)O1 97.3%
COc1cc(/C=C2/SC(=S)NC2=O)cc(Cl)c1OCc1ccc(Cl)cc1Cl 94.8%

displacement, 34.1% (inactive) and 73.7% (active):
Nc1ccc(S(=O)(=O)O)c2cccc(O)c12

displacement, 103% (active) and 21.6% (inactive):
Cc1ccc(C)n1Cc1ccc(C(=O)O)cc1
